Structures are written as SMILES. Records with an inconclusive call do not appear. Values without a mark were called inactive. Calls come from the whole dose curve; as a rule, active = well fitted cell-killing curve with a large enough effect; inconclusive = small, poorly fitted or top-dose-only effect, or effect the other way; inactive = flat fitted curve, though single readings scatter. Where a SMILES comes first, the peptide text is derived from it. Bridges are numbered along the chain shown (N, C = ends). [ ]: non-standard residue; d: D form. hArg = N=C(N)NCCCC[C@H](N)C(=O)O; Mpa = O=C(O)CCS
% is set by controls: 0 for no effect and ±100 for the full control effect.

For one test, the system named is Tov-21-G. The test can be described thus: Primary qHTS to identify gynecologic anti-cancer compounds using libraries of approved drugs and bioactive compounds (AID 1345084). Note: nearly all actives have a fitted effect of over 55% in size. To be noted: Gynecologic cancer cell panel viability, ATPlite luminescence, 48 h; series mostly up to 57.5 µM; activity change, negative = cytotoxicity: at the top concentration. An outline of the steps:
(§1)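 48 h compound exposure at 37 C, 5% CO2; five-point qHTS. ATPlite luminescence readout of cell ATP.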
In the case of `CCCCCCCCCCC(CO)CCCCCCCC` (stereo unspecified), the “activity change, negative = cytotoxicity” value was -1.3%.
`O=C(O)/C=C/c1ccc(Cn2ccnc2)cc1`: the “activity change, negative = cytotoxicity” value is 8.36%.
Turning to `CCN(CC)S(=O)(=O)c1ccc(C(=O)O)cc1`, the “activity change, negative = cytotoxicity” value is 0.458%.
On to `C/C=C/C(=O)N(CC)c1ccccc1C`, for which the “activity change, negative = cytotoxicity” value was 3.15%.
For `O=C(NCCCN1CCOCC1)c1ccc(Cl)cc1`, the “activity change, negative = cytotoxicity” value is 10.5%.
With `CC1(C)S[C@@H]2[C@H](N=CN3CCCCCC3)C(=O)N2[C@H]1C(=O)O`, the “activity change, negative = cytotoxicity” value was 3.27%.
On the same count and under the same terms, next, `O=C(O)c1ccc[n+]([O-])c1`: 2.78%.
Same read-out and setting: to `NC(=O)CC[C@@H](N)C(=O)O` belongs -1.77%.

The next test concerns Tov112D. The description is as above. The settings on record: Gynecologic cancer cell panel viability, ATPlite luminescence, 48 h; series mostly up to 57.5 µM; activity change, negative = cytotoxicity: at the top concentration. An outline of the steps: as §1
A general note: ATP-based viability assays read luminescence as a measure of living cells.
Consider `CN1C[C@@H]2C[C@H]1CN2c1cc2c(cc1F)c(=O)c(C(=O)O)cn2C1CC1`, for which the “activity change, negative = cytotoxicity” value is -3.58% [at 25.3 µM].
In the case of `CCOc1ccc(C(=O)OCCN(CC)CC)cc1`, the “activity change, negative = cytotoxicity” value was -1.32%.
Still for that read-out and setting: to `CCOc1cc(NC(C)=O)ccc1C(=O)OC` belongs 18.4%.
Consider `COc1nccnc1NS(=O)(=O)c1ccc(N)cc1`, for which the “activity change, negative = cytotoxicity” value is 7.82%.
Still for that read-out and setting: to `CCCCCC(C)N` (stereo unspecified) belongs 9.72%; to `CCCNC(C)C(=O)Nc1c(C)csc1C(=O)OC` (stereo unspecified), 2.04%; to `CC(=O)N(CC(O)CN(C(C)=O)c1c(I)c(C(=O)NCC(O)CO)c(I)c(C(=O)NCC(O)CO)c1I)c1c(I)c(C(=O)NCC(O)CO)c(I)c(C(=O)NCC(O)CO)c1I` (stereo unspecified), 7.8%.
The same measure, in the same setting: next, `CN/C(=C\[N+](=O)[O-])NCCSCc1csc(CN(C)C)n1`: 1.35%.
As to `CCc1nnc(NS(=O)(=O)c2ccc(N)cc2)s1`, the “activity change, negative = cytotoxicity” value was -1.75%.
On the same count and under the same terms, next, `O=C(NCC(O)CO)c1c(I)c(C(=O)NCC(O)CO)c(I)c(N(CCO)C(=O)CO)c1I` (stereo unspecified): -14.2%; `O=C(O)c1ccc(OCCCOc2ccc(C(=O)O)cc2)cc1`: 5.73%.
Regarding `O=C(Cn1ccnc1[N+](=O)[O-])NCCO`, the “activity change, negative = cytotoxicity” value was -3.65%.
Regarding `COCC(=O)Nc1c(I)c(C(=O)NCC(O)CO)c(I)c(C(=O)N(C)CC(O)CO)c1I` (stereo unspecified), the “activity change, negative = cytotoxicity” value is -8.53%.
On the same count and under the same terms, to `NC(=O)[C@@H]1CSSCCC(=O)N[C@@H](CCCCN=C(N)N)C(=O)NCC(=O)N[C@@H](CC(=O)O)C(=O)N[C@@H](Cc2c[nH]c3ccccc23)C(=O)N2CCC[C@H]2C(=O)N1` ([Mpa][hArg]GDWPC-NH2; disulfide 1-7) belongs 0.956%.
As to `O=c1[nH]c(=O)c2ccccc2o1`, the “activity change, negative = cytotoxicity” value was 14.1%.
Consider `NNC(=O)CP(=O)(c1ccccc1)c1ccccc1`, for which the “activity change, negative = cytotoxicity” value was -0.62%.
Still for that read-out and setting: to `COc1ccccc1Oc1c(NS(=O)(=O)c2ccc(C(C)(C)C)cc2)nc(-c2ncccn2)nc1OCCO` belongs 2.28%.
As to `CCN(CC)CC1CCCCN1CC(=O)N1c2ccccc2C(=O)Nc2cccnc21` (stereo unspecified), the “activity change, negative = cytotoxicity” value is 2.91%.
Regarding `O=C(/C=C/c1ccc(O)c(O)c1)O[C@@H]1C[C@@](OC(=O)/C=C/c2ccc(O)c(O)c2)(C(=O)O)C[C@@H](O)[C@@H]1O`, the “activity change, negative = cytotoxicity” value was 4.71%.
Still for that read-out and setting: to `CC(C)(C)C(=O)OCOC(=O)[C@@H]1N2C(=O)[C@@H](NC(=O)[C@H](N)c3ccccc3)[C@H]2SC1(C)C` belongs 10%; to `CCCNC(C)(C)COC(=O)c1ccccc1`, -7.14%; to `CNc1c2c(nn1C)CCCC2`, -1.24%.
For `COc1ccccc1OC(=O)Oc1ccccc1OC`, the “activity change, negative = cytotoxicity” value is -11.6%.
As for `CC(=O)N(CC(O)CO)c1c(I)c(C(=O)NCC(O)CO)c(I)c(C(=O)NCC(O)CO)c1I` (stereo unspecified), the “activity change, negative = cytotoxicity” value was 7.33%.
In the case of `CC(N)CCCC(C)(C)O` (stereo unspecified), the “activity change, negative = cytotoxicity” value was 5.2%.
In the case of `Cc1[nH]c(C)c(Cl)c(=O)c1Cl`, the “activity change, negative = cytotoxicity” value is -3.8% [at 25.3 µM].
`CCN(CC)CCOC(=O)C(c1ccccc1)c1ccccc1`: the “activity change, negative = cytotoxicity” value is -11.9%.
The same measure, in the same setting: to `CN1CCCN=C1COC(=O)C(O)(c1ccccc1)C1CCCCC1` (stereo unspecified) belongs 0.388%; to `CCOC(=O)c1cccnc1`, 12.6%.
The same measure, in the same setting: to `C[N+]1(C)CCCC(OC(=O)C(O)(c2ccccc2)c2ccccc2)C1` (stereo unspecified) belongs -3.29%; to `CCCCCCCCCCC(CO)CCCCCCCC` (stereo unspecified), 6.25%.
Same read-out and setting: to `O=C(O)/C=C/c1ccc(Cn2ccnc2)cc1` belongs 22.8%.
As for `CCN(CC)S(=O)(=O)c1ccc(C(=O)O)cc1`, the “activity change, negative = cytotoxicity” value was -4.88%.
The same measure, in the same setting: to `C/C=C/C(=O)N(CC)c1ccccc1C` belongs 6.62%.
Still for that read-out and setting: next, `O=C(NCCCN1CCOCC1)c1ccc(Cl)cc1`: 1.53%.
Turning to `CC1(C)S[C@@H]2[C@H](N=CN3CCCCCC3)C(=O)N2[C@H]1C(=O)O`, the “activity change, negative = cytotoxicity” value is 10.2%.
The same measure, in the same setting: to `O=C(O)c1ccc[n+]([O-])c1` belongs 9%.
The same measure, in the same setting: next, `NC(=O)CC[C@@H](N)C(=O)O`: -0.435%.

These data come from PubChem BioAssay (NCATS).
